Test in all cases: HT-SELEX; high values mean tight binding
What all share (conditions): protein: recombinant; vector His6-GST; dsDNA, one strand shown

Assay [1] addresses T1, SALL4 ZFC4 WT (HT-SELEX) (Mus musculus, UniProt Q8BX22 870-940).
T1 sequence: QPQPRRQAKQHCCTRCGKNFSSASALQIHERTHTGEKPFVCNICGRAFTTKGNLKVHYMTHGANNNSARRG
A digest of the protocol: (§1)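 Purified recombinant mouse SALL4 zinc finger cluster 4 (residues 870–940, 1 µg) was incubated with library DNA (1.5 µg first cycle, 200 ng later) in 100 µl of 10 mM Tris–HCl pH 7.5, 50 mM NaCl, poly(dI-dC) and DTT for 10 min at room temperature, with Ni2+ bead capture and reselection for up to 6 cycles in triplicate. MiSeq reads were scanned for 6-mers. Binding signal is each canonical k-mer's read fraction as fold change relative to the initial random library.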

Assay [2] has as its target T2, SALL4 ZFC4 R900W (HT-SELEX) (Mus musculus, UniProt Q8BX22 870-940, R900W).
T2 sequence: T1 sequence with R31W
A digest of the protocol:
as §1

The target in assay [3] is T3, SALL4 ZFC4 G921D (HT-SELEX) (Mus musculus, UniProt Q8BX22 870-940, G921D).
T3 sequence: T1 sequence with G52D
A digest of the protocol:
as §1

The results in this text go back to paper PMC9838217, “Structure of SALL4 zinc finger domain reveals link between AT-rich DNA binding and Okihiro syndrome”.

Residue numbers refer to the chain shown, from its start.

Regarding ACCTTG, the binding signal is 0.8287 ± 0.00258 fold-change vs cycle 0 in assay [1], 0.986 ± 0.024 fold-change vs cycle 0 in assay [2] and 1 ± 0.0262 fold-change vs cycle 0 in assay [3].
For the sequence GCCTAA, the binding signal in assay [1] was determined as 0.547 ± 0.0354 fold-change vs cycle 0; in assay [2], 0.643 ± 0.0255 fold-change vs cycle 0; in assay [3], 0.746 ± 0.0372 fold-change vs cycle 0.
CGTCCA: the binding signal in assay [1] came out at 0.318 ± 0.0103 fold-change vs cycle 0; in assay [2], 0.381 ± 0.0253 fold-change vs cycle 0; in assay [3], 0.504 ± 0.0811 fold-change vs cycle 0.
In the same order, the values of GCACTA are 0.57 ± 0.0256 fold-change vs cycle 0, 0.649 ± 0.0265 fold-change vs cycle 0 and 0.725 ± 0.019 fold-change vs cycle 0.
In the same order, the values of CTGCTA are 0.699 ± 0.028 fold-change vs cycle 0, 0.757 ± 0.0335 fold-change vs cycle 0 and 0.816 ± 0.0523 fold-change vs cycle 0.
In the same order, the values of CAGTTA are 1.43 ± 0.0431 fold-change vs cycle 0, 1.46 ± 0.0224 fold-change vs cycle 0 and 1.36 ± 0.0634 fold-change vs cycle 0.
For the sequence CGTTAG, the results for the binding signal in assay [1], in assay [2] and in assay [3] were 0.723 ± 0.0258 fold-change vs cycle 0, 0.82 ± 0.0289 fold-change vs cycle 0 and 0.902 ± 0.0446 fold-change vs cycle 0, respectively.
Taken in the same sequence, the figures for ACAAAA were 1.6 ± 0.0623 fold-change vs cycle 0, 1.61 ± 0.0945 fold-change vs cycle 0 and 1.5 ± 0.125 fold-change vs cycle 0.
Taken in the same sequence, the figures for GAGTTA were 1.47 ± 0.0406 fold-change vs cycle 0, 1.52 ± 0.0183 fold-change vs cycle 0 and 1.45 ± 0.0562 fold-change vs cycle 0.
Taken in the same sequence, the figures for ACTCTG were 0.817 ± 0.0779 fold-change vs cycle 0, 0.914 ± 0.0491 fold-change vs cycle 0 and 0.937 ± 0.0411 fold-change vs cycle 0.
On to CATCGG, for which the binding signal was found to be 0.364 ± 0.0112 fold-change vs cycle 0 in assay [1], 0.442 ± 0.0135 fold-change vs cycle 0 in assay [2] and 0.568 ± 0.0586 fold-change vs cycle 0 in assay [3].
Taken in the same sequence, the figures for CCTACA were 0.76 ± 0.0346 fold-change vs cycle 0, 0.876 ± 0.0282 fold-change vs cycle 0 and 0.919 ± 0.0351 fold-change vs cycle 0.
In the same order, the values of CGGAGA are 0.359 ± 0.025 fold-change vs cycle 0, 0.45 ± 0.0336 fold-change vs cycle 0 and 0.543 ± 0.0379 fold-change vs cycle 0.
In the same order, the values of ATGGTC are 0.721 ± 0.0351 fold-change vs cycle 0, 0.8234 ± 0.00272 fold-change vs cycle 0 and 0.902 ± 0.0335 fold-change vs cycle 0.
For CCGATC, the results for the binding signal in assay [1], in assay [2] and in assay [3] were 0.399 ± 0.0279 fold-change vs cycle 0, 0.473 ± 0.0177 fold-change vs cycle 0 and 0.64 ± 0.0658 fold-change vs cycle 0, respectively.
In the same order, the values of ATGTCA are 1.23 ± 0.0617 fold-change vs cycle 0, 1.34 ± 0.0399 fold-change vs cycle 0 and 1.32 ± 0.0617 fold-change vs cycle 0.
On to CAGTGA, for which the binding signal was 0.806 ± 0.0191 fold-change vs cycle 0 in assay [1], 0.934 ± 0.023 fold-change vs cycle 0 in assay [2] and 0.957 ± 0.0322 fold-change vs cycle 0 in assay [3].
Taken in the same sequence, the figures for ATCGGG were 0.397 ± 0.0233 fold-change vs cycle 0, 0.457 ± 0.0142 fold-change vs cycle 0 and 0.568 ± 0.0671 fold-change vs cycle 0.
In the same order, the values of GGTTCA are 0.788 ± 0.0387 fold-change vs cycle 0, 0.916 ± 0.0428 fold-change vs cycle 0 and 0.966 ± 0.0244 fold-change vs cycle 0.
Consider GTCCTA, for which the binding signal in assay [1] amounted to 0.764 ± 0.0287 fold-change vs cycle 0; in assay [2], 0.905 ± 0.0413 fold-change vs cycle 0; in assay [3], 0.9363 ± 0.00722 fold-change vs cycle 0.
Taken in the same sequence, the figures for CACCGA were 0.338 ± 0.00929 fold-change vs cycle 0, 0.392 ± 0.0114 fold-change vs cycle 0 and 0.523 ± 0.056 fold-change vs cycle 0.
In the case of TGCAAA, the binding signal in assay [1] stood at 1 ± 0.0674 fold-change vs cycle 0; in assay [2], 0.975 ± 0.0411 fold-change vs cycle 0; in assay [3], 1.03 ± 0.0183 fold-change vs cycle 0.
Taken in the same sequence, the figures for GCCATA were 0.544 ± 0.0118 fold-change vs cycle 0, 0.556 ± 0.0265 fold-change vs cycle 0 and 0.681 ± 0.0554 fold-change vs cycle 0.
Taken in the same sequence, the figures for CTCAGA were 0.791 ± 0.0265 fold-change vs cycle 0, 0.909 ± 0.0246 fold-change vs cycle 0 and 0.948 ± 0.031 fold-change vs cycle 0.
Taken in the same sequence, the figures for ATTTAC were 1.95 ± 0.0871 fold-change vs cycle 0, 1.9 ± 0.0674 fold-change vs cycle 0 and 1.69 ± 0.111 fold-change vs cycle 0.
With CAAAGA, the results for the binding signal in assay [1], in assay [2] and in assay [3] were 1.18 ± 0.0383 fold-change vs cycle 0, 1.34 ± 0.0673 fold-change vs cycle 0 and 1.28 ± 0.0399 fold-change vs cycle 0, respectively.
Taken in the same sequence, the figures for GTCAAC were 0.711 ± 0.0163 fold-change vs cycle 0, 0.867 ± 0.00955 fold-change vs cycle 0 and 0.934 ± 0.0287 fold-change vs cycle 0.
In the same order, the values of CATGGA are 0.865 ± 0.0271 fold-change vs cycle 0, 0.95 ± 0.0312 fold-change vs cycle 0 and 0.985 ± 0.0405 fold-change vs cycle 0.
On to CAGGAA, for which the binding signal in assay [1] came out at 0.785 ± 0.0392 fold-change vs cycle 0; in assay [2], 0.921 ± 0.0224 fold-change vs cycle 0; in assay [3] it was 0.918 ± 0.0252 fold-change vs cycle 0.
In the same order, the values of CTCGTC are 0.385 ± 0.0153 fold-change vs cycle 0, 0.487 ± 0.019 fold-change vs cycle 0 and 0.571 ± 0.0514 fold-change vs cycle 0.
